# Test results taken from ChEMBL document CHEMBL3988442, “University of Dundee, Small-Polar-MMV Screening Library” (2021).
# In all, about 66,000 compounds went through this assay and about 960 (1.5%) showed an effect of 50% or more. This excerpt belongs to a sample that is enriched for strong results.
# Tested on: Trypanosoma brucei
# Experiment: Trypanosoma brucei 72 hour study
# Assay type: functional, organism-based
# Parameters: scale not given: in the data most compounds retested in dose-response had high values
smiles,measurement,setting,value
O=C(c1cnc(-c2ccco2)s1)N1CCCCC1Cn1cccn1 (stereo unspecified),Percent Effect,"30.3 µM, […]",-0.6425%
CN(C)C1COC2(CCN(Cc3ccc4c(c3)OCO4)CC2)C1.O=C(O)C(F)(F)F.O=C(O)C(F)(F)F (stereo unspecified),Percent Effect,"30.3 µM, […]",39.28%
c1ccc(-c2cc(CNCCN3CCCC3)c3nnnn3c2)cc1,Percent Effect,"30.3 µM, […]",99.79%
c1ccc(-c2cc(CNCCCN3CCCCC3)c3nnnn3c2)cc1,Percent Effect,"30.3 µM, […]",-3.089%
c1ccc(-c2cc(CNCCN3CCOCC3)c3nnnn3c2)cc1,Percent Effect,"30.3 µM, […]",-21.36%
O=C(N1CCOCC1)N1CCc2ncnc(NC3CCC3)c2CC1.O=C(O)C(F)(F)F,Percent Effect,"30.3 µM, […]",-46.89%
O=C(Cn1cccn1)Nc1ccc(N2CCCCC2)cc1,Percent Effect,"30 µM, 30.03 µM",-14.86%
Cc1cccnc1[C@]1(O)CC[C@H]2CN(Cc3cccc(Cl)c3Cl)C[C@H]21.O=C(O)CC(O)(CC(=O)O)C(=O)O,Percent Effect,"30.3 µM, […]",-4.562%
Cc1ccc(SC2CCCC2)c(C(=O)NCCO)c1,Percent Effect,"30 µM, 30.03 µM",-19.93%
COCc1ccccc1CNCc1c(C(C)C)nn(C)c1N(C)C,Percent Effect,10 µM,-17.78%
CC(C)c1nn(C)c(N(C)C)c1CNCC(O)c1ccccc1 (stereo unspecified),Percent Effect,"30.3 µM, […]",9.453%
same,Percent Effect,"10 mM, 10 mM as filed; unlikely as a test dose",-25.34%
CC(C)c1nn(C)c(N(C)C)c1CNCC(O)c1cccc(F)c1 (stereo unspecified),Percent Effect,10 µM,-45.99%
COc1ncccc1CNCc1c(C(C)C)nn(C)c1N(C)C,Percent Effect,"30.3 µM, […]",0.2022%
Cc1ccc(C(O)CNCc2c(C(C)C)nn(C)c2N(C)C)cc1 (stereo unspecified),Percent Effect,"30 µM, 30.03 µM",54.73%
COc1cccc(CNCc2c(C(C)C)nn(C)c2N(C)C)c1OC,Percent Effect,"30 µM, 30.03 µM",101.8%
Cc1ccc(CN(CCCN2CCOCC2)Cc2[nH]cnc2C)o1.O=C(O)CC(O)(CC(=O)O)C(=O)O,Percent Effect,"30.3 µM, […]",-12.11%
CN(C)CCNC(=O)C1Cc2nc(-c3ccccc3)sc2N1CC1CC1.O=C(O)C(F)(F)F (stereo unspecified),Percent Effect,"30.3 µM, […]",23.06%
O=C(C1CCOCC1)N1CCc2onc(COc3cccnc3)c2C1.O=C(O)C(F)(F)F,Percent Effect,"30.3 µM, […]",-638.1%
COc1cc(CN(C)[C@@H]2COC[C@H]2c2ccc(F)cc2)cc(OC)c1.O=C(O)CC(O)(CC(=O)O)C(=O)O,Percent Effect,"30.3 µM, […]",-25.55%
Cc1ccc(N2CC[C@H]3O[C@@H](C(=O)N4CCCO4)CC[C@H]32)nn1.O=C(O)C(F)(F)F,Percent Effect,"30.3 µM, […]",-45.1%
COc1ccc(CNC(=O)Nc2cccnc2N2CCCC2)cc1OC,Percent Effect,"30.3 µM, […]",-31.53%
COc1ccc(CNC(=O)Nc2cccnc2N2CCCC2)cc1O,Percent Effect,"30 µM, 30.03 µM",51.01%
COc1ccc(CNC(=O)Nc2cccnc2N2CCCC2)cc1,Percent Effect,"30.3 µM, […]",-33.31%
CC1CCN(CC(=O)NC2CCN(C(C)c3ccccc3)CC2)CC1.Cl (stereo unspecified),Percent Effect,"30.3 µM, […]",21.99%
COc1ccc(CN2CCC3(CC2)CCN(c2cnn(C)c2)C3=O)cc1.O=C(O)C(F)(F)F,Percent Effect,"30 µM, 30.03 µM",29.53%
CN(Cc1n[nH]c2c1CCC2)c1nc(C2CCCC2)nc2c1CNC2,Percent Effect,"30 µM, 30.03 µM",-1.405%
CN(C)c1nc2c(c(N(C)Cc3n[nH]c4c3CCCC4)n1)CCNCC2,Percent Effect,"30 µM, 30.03 µM",21.59%
CN(Cc1n[nH]c2c1CCCC2)c1nc(C2CC2)nc2c1CCNCC2,Percent Effect,"30 µM, 30.03 µM",53.53%
O=C(C1CCCN(C2CCOCC2)C1)N1Cc2ccccc2C1 (stereo unspecified),Percent Effect,"30 µM, 30.03 µM",-36.54%
O=C(CN1CCSC2(CCCCC2)C1)NCC(F)(F)F,Percent Effect,"30.3 µM, […]",27.46%
O=C(CN1CCC2(CCCCC2)C1)NCC(F)(F)F,Percent Effect,"30.3 µM, […]",100.3%
CC(C)(C)C(O)CN1CCN(CC(=O)NCC(F)(F)F)CC1 (stereo unspecified),Percent Effect,"30 µM, 30.03 µM",-50.05%
CCNC(=O)[C@@H]1C[C@H](N)CN1C(=O)c1c[nH]c2ccccc12,Percent Effect,"30.3 µM, […]",-39.66%
Cc1cc2c(cc1Cl)C=CC1(CCN(CC(=O)N3CCOCC3)CC1)O2,Percent Effect,"30.3 µM, […]",-3.407%
CCN(CC)C(=O)CN1CCC2(C=Cc3cc(Cl)c(C)cc3O2)CC1,Percent Effect,"30.3 µM, […]",99.22%
Cc1cc2c(cc1Cl)C=CC1(CCN(CC(=O)N3CCCC3)CC1)O2,Percent Effect,"30.3 µM, […]",-16.81%
CNC(=O)N1C[C@H]2C[C@H](C(=O)NCc3cccnc3)[C@@H](C1)O2.O=C(O)C(F)(F)F,Percent Effect,"30 µM, 30.03 µM",41.37%
Cc1noc(C)c1C(=O)N1CCC(c2[nH]ncc2S(C)(=O)=O)C1 (stereo unspecified),Percent Effect,"30.3 µM, […]",-19.64%
CN(CC1CCOCC1)C(C(=O)O)c1cccc(F)c1F (stereo unspecified),Percent Effect,"30 µM, 30.03 µM",-18.13%
c1ccc(CCN2CCN(c3ccc4nncn4n3)CC2)nc1,Percent Effect,"30 µM, 30.03 µM",14.18%
FC(F)(F)COCCN1CCN(c2ccc3nncn3n2)CC1,Percent Effect,"30 µM, 30.03 µM",29.6%
c1ccc(OCCCN2CCN(c3ccc4nncn4n3)CC2)cc1,Percent Effect,"30 µM, 30.03 µM",53.47%
c1ccc(CCN2CCN(c3ccc4nncn4n3)CC2)cc1,Percent Effect,10 µM,-2.806%
Clc1ccccc1CCN1CCN(c2ccc3nncn3n2)CC1,Percent Effect,10 µM,55.98%
c1ccc(CCCN2CCN(c3ccc4nncn4n3)CC2)cc1,Percent Effect,10 µM,-24.8%
COCCN1CCC2(CC1)CC(NC(=O)CN(C)C)c1ccccc1O2.O=C(O)C(F)(F)F.O=C(O)C(F)(F)F (stereo unspecified),Percent Effect,"30.3 µM, […]",-3.899%
CNC(=O)[C@H]1C[C@@H]2CN(C(=O)c3ccncc3)C[C@@H]2N1S(C)(=O)=O.O=C(O)C(F)(F)F,Percent Effect,"30.3 µM, […]",-12.29%
Cc1cnc(N2CCc3cc(C(=O)O)c(N(C)C)nc3CC2)nc1.O=C(O)C(F)(F)F,Percent Effect,"30.3 µM, […]",-16.6%
O=C(NCC1CCN(CCc2ccccc2)C1)c1cc(Cl)c[nH]1 (stereo unspecified),Percent Effect,"30 µM, 30.03 µM",-9.095%
CCC(=O)N1CCN(c2ccc(C(=O)OC)cc2)CC1C (stereo unspecified),Percent Effect,"30 µM, 30.03 µM",6.915%
